Compound activity as filed in PubChem BioAssay.
beta cell repl: inducers of MIN6 beta-cell proliferation, primary screen, ATP luminescence, uHTS. MIN6 cells proliferation, ATPlite luminescence, 48 h; cells starved in 0.2% serum; 100% = growth in 10% serum. proliferation, % at 10 µM. 0.29% of 330,000 active. AID 2380, 2010;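 active = compounds whose signal lies at least 3.5 SD above the mean of all wells on their plate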;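 note: 0% = DMSO-treated cells in low-serum medium and 100% = 10% serum control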
A3A deaminase: APOBEC3A ssDNA deaminase inhibitors, primary screen, selectivity assay for APOBEC3G inhibitor project, biochemical, FAM/TAMRA oligo cleavage fluorescence | DNA dC->dU-editing enzyme APOBEC-3A (Homo sapiens), P31941 | recombinant A3A, FAM/TAMRA ssDNA deamination fluorescence | inhibition, % at 20 µM | 0.41% of 330,000 active;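 active = at least 40% inhibition at 20 µM here, with at most 30% in a related deaminase screen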;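 note: plate controls were A3A with DMSO for no effect and wells lacking A3A enzyme for full effect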
NRP1-CendR mod: modulators of CendR peptide binding to NRP-1, primary screen, biochemical, fluorescence polarization, uHTS. Neuropilin-1 (Homo sapiens), O14786. FAM-RPARPAR peptide binding to NRP-1. inhibition, % at 25 µM. 0.85% of 360,000 active. AID 602438, 2012;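 active = inhibition or corrected inhibition above about 18%, plus a signal ratio from 0.5 to 1.5, limit read from the data, passing the limit was not always enough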
VLA-4 inh: inhibition in human VLA-4 binding assay, primary screen, VLA-4 allosteric modulator project, MLPCN library, flow cytometry, VLA-4 expressing cells | ligand binding flow cytometry | inhibition, % (about 7 µM as worked out from the volumes in the protocol) | 0.2% of 330,000 active; in the data active = inhibition above about 50%
Target sequence (P13612 whole entry, looked up): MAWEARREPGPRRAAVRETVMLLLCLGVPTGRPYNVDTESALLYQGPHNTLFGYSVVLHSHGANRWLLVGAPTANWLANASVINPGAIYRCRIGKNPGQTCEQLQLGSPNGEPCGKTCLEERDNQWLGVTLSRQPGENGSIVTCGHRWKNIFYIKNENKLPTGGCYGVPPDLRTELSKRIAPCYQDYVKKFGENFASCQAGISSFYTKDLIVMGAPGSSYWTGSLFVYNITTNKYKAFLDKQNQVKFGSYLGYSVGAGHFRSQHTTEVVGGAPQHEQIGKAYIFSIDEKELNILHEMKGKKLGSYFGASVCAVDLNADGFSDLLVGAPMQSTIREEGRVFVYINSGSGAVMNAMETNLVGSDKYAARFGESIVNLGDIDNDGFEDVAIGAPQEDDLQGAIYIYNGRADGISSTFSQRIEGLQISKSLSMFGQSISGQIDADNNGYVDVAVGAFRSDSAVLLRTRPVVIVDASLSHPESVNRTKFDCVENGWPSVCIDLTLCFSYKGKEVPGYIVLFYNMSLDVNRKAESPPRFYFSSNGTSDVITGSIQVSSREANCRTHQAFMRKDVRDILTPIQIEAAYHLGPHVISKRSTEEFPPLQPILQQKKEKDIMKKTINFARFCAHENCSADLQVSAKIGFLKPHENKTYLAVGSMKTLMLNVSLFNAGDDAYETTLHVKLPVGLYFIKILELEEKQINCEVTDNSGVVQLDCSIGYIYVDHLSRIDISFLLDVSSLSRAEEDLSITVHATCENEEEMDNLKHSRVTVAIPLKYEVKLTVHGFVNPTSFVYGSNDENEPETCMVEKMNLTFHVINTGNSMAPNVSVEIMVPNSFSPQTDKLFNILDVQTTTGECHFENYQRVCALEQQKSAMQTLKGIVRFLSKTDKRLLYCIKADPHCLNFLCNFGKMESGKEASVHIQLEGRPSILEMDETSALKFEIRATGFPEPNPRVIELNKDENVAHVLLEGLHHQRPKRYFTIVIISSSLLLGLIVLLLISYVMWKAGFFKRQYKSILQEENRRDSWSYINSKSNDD
A3G deaminase: APOBEC3G DNA deaminase inhibitors, primary screen, biochemical, fluorescence, single-stranded DNA substrate, uHTS | AID 493012, 2011 | inhibition, % at 20 µM | 0.28% of 330,000 active | DNA dC->dU-editing enzyme APOBEC-3G (Homo sapiens), Q9HC16 | recombinant A3G, ssDNA deamination FAM/TAMRA fluorescence;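 active = inhibition of at least 40% at 20 µM, with no more than 30% in the related APOBEC3A deaminase screen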;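 note: plate controls were DMSO wells with A3G for no effect and wells lacking A3G enzyme for full effect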
A3A conf: APOBEC3A deaminase inhibitors, retest, confirmation, selectivity assay for APOBEC3G inhibitor project, biochemical, single concentration, fluorescence readout | inhibition, % at 20 µM | 63% of 1,400 active | shares compounds with A3A deaminase | recombinant A3A, ssDNA deaminase UDG fluorescence assay;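 active = inhibition reaching a set limit, 80% of the first screen's cutoff, at 20 µM in any replicate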;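 note: plate controls were DMSO wells with A3A for no effect and wells lacking A3A enzyme for full effect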
UDG A3A counter: E. coli UDG inhibitors, confirmation, counter-screen for APOBEC3A inhibitor project, biochemical, single concentration, fluorescence, FAM/TAMRA oligo. UDG counterscreen, FAM/TAMRA uracil oligo fluorescence. 1,000 tested, under 10 active. AID 504714, 2011. inhibition, % at 20 µM. shares compounds with A3A deaminase; call rule not given here
* marks the source's active call; other numbers are inactive results; / = not tested or not shown; ! = not active in a repeat. Only some compounds are listed: those with a hit (about 1.8% of all), similar ones and a draw of the others.

SMILES | beta cell repl | A3A deaminase | NRP1-CendR mod | VLA-4 inh | A3G deaminase | A3A conf | UDG A3A counter
CCCCn1c2c(c(=N)c3ccccc31)CCC2 | -3 | 88* | 14 | -9 | 23 | 41* | 2
O=C(c1ccccc1Cc1ccccc1)N1CCN(S(=O)(=O)c2ccccc2[N+](=O)[O-])CC1 | -1 | 46* | -12 | 5 | -1 | 22 | 12
O=c1oc(/C=C/c2ccc([N+](=O)[O-])s2)nc2ccccc12 | -4 | 43* | -182 | -145 | 4 | 33* | /
Fc1ccccc1Sc1ccccc1CNC1=NCCN1 | 0 | 63* | -7 | -11 | -4 | 91* | -1
COC(=O)CSc1nc(N)c(C#N)c(-c2ccco2)c1C#N | -3 | 7 | -32 | -13 | 3 | / | /
Cc1cc(S(=O)(=O)Nc2noc3ccccc23)ccc1F | -5 | -3 | 10 | -8 | -8 | / | /
CC(C)c1ccc(C(=O)N2CCN(c3cnn(C)c(=O)c3Cl)CC2)cc1 | -1 | -2 | 3 | -3 | -5 | / | /
O=C(O)c1cc2nc(-c3ccc(F)cc3)cc(C(F)(F)F)n2n1 | -1 | 4 | 0 | -8 | -6 | / | /
Cc1ccc2c(CC(=O)OCc3cc(=O)n4c(n3)sc3ccccc34)coc2c1 | 0 | 44* | 1 | 20 | 10 | 26 | /
Cc1ccc(S(=O)(=O)N(CC(=O)O)Cc2ccco2)cc1 | -3 | 52* | -7 | 2 | 12 | 56* | 1
CN(CC(=O)Nc1ccccc1Br)C(=O)c1cc([N+](=O)[O-])ccc1N1CCOCC1 | -2 | 42* | -2 | -9 | 7 | -1 | /
O=C(Nc1ccc2ncccc2c1)c1ccccc1Cl | -3 | 46* | -4 | 6 | 6 | 75* | -2
COc1cccc(-c2c(C(=O)O)cc(O)c3ccc(OC)cc23)c1 | / | / | -15 | / | / | / | /
Cc1nnc(NC(=O)CSc2nnc(CC(=O)Nc3ccccc3F)n2C)s1 | 0 | -3 | 3 | -1 | -3 | / | /
CCN(Cc1ccncc1)Cc1cn(C)nc1-c1ccc(Oc2ccccc2)cc1 | -3 | -7 | 9 | 1 | -3 | / | /
COC(=O)C1=C(C)N(Cc2ccccc2)C(=NCc2cc(OC)c(OC)c(OC)c2)N[C@H]1c1ccccc1 | -8 | 70* | / | 0 | 25 | 47* | /
C/C=C/c1cccc(-c2nc(C(=O)N3CCN(C)CC3)cc3c2[C@@H](CCO)N(C(=O)NC(C)C)C3)c1 | / | / | -1 | / | / | / | /
CC(CNC(=O)c1ccccc1[N+](=O)[O-])NC(=O)c1ccccc1[N+](=O)[O-] (centres undefined) | -3 | -2 | 3 | 26 | 17 | / | /
CC(=O)N1CCN(C(=O)COC(=O)/C=C/c2ccc(C(F)(F)F)cc2)CC1 | -3 | 0 | -6 | 11 | -3 | / | /
CC(C)OCCCNC(=O)Nc1cccc2ccccc12 | -3 | -1 | -8 | -3 | -5 | / | /
CCc1nc2c(OCCn3cccc3)cccn2c1N(C)C(=O)CC(C)C | / | / | 10 | / | / | / | /
CC(C)c1ccc(NC(=O)c2cc(S(=O)(=O)N3CCCCC3)c[nH]2)cc1 | -3 | -3 | 0 | 14 | -8 | / | /
COc1ccc(C=NCCC2(O)CC(C)N(C)CC2C)cc1 (centres undefined) | 0 | 48* | 0 | 5 | 1 | 1 | /
Cc1ccc2c(c1)N(C)/C(=C/c1cccc[n+]1CCO)S2 | -4 | 48* | 1 | -70 | 16 | 83* | 2
COCCN(C(=O)COC(=O)CNC(=O)c1cccs1)c1c(N)n(Cc2ccccc2)c(=O)[nH]c1=O | -3 | 53* | 5 | -2 | 9 | 50* | -3
SMILES | beta cell repl | A3A deaminase | NRP1-CendR mod | VLA-4 inh | A3G deaminase | A3A conf | UDG A3A counter
COc1cccc(CN(CC(=O)NCc2ccc(F)cc2)C(=O)c2ccco2)c1 | 2 | 45* | 3 | 11 | -2 | -6 | -3
CCN1CCN(CC(O)COCc2ccccc2)CC1 (centres undefined) | -1 | -2 | 5 | 11 | -5 | / | /
CC(C)(C)NC(=O)C(c1ccc(O)cc1)N(C(=O)CCC(=O)Nc1nccs1)c1cccc(F)c1 (centres undefined) | -3 | -4 | 9 | -4 | -6 | / | /
O=C(NCCCO)c1cc([N+](=O)[O-])cc2c1C=Cc1ccccc1O2 | -4 | 47* | 6 | 6 | 6 | 20 | /
CC(OC(=O)C1=COCCO1)C(=O)Nc1ccc(Cl)cn1 (centres undefined) | 7 | -2 | 8 | 4 | -8 | / | /
COc1ccc(NC(=O)COc2ccc(/C=C/c3cc[n+](C)cc3)cc2OC)cc1 | 0 | 52* | -6 | 5 | 7 | 76* | 3
O=C(CN1C(=O)COc2ccccc21)NCCCN1CCN(c2ccccc2F)CC1 | 0 | -8 | 2 | -2 | -4 | / | /
Cc1ccc(S(=O)(=O)CCC(=O)OCc2ccccc2F)cc1 | -2 | 2 | -4 | 0 | -11 | / | /
Cc1ccc(S(=O)(=O)CCC(=O)OCc2ccc(Cl)c(Cl)c2)cc1 | -3 | 1 | -8 | -13 | 1 | / | /
Cc1cccc(C(=O)OCC(=O)NCCNC(=O)COC(=O)c2cccc(C)c2C)c1C | -5 | 40* | 4 | 3 | 6 | 17 | /
COc1ccccc1NC(=O)Nc1cc(C(C)(C)C)nn1C | -3 | 5 | 10 | -1 | 4 | / | /
N#C/C(=C/c1ccccc1OCc1ccc(F)cc1)c1ccc(C(=O)O)cc1 | -4 | 67* | -9 | 12 | 6 | 8 | /
Cc1ccc2c(c1)N(CC(=O)NCCCc1ccccc1)C(=O)c1cccnc1O2 | -1 | -2 | 7 | -13 | -8 | / | /
O=C(COc1ccccc1/C=C1/NC(=O)NC1=O)Nc1ccccc1 | -2 | 46* | 10 | -15 | 10 | 68* | -4
Oc1[nH]c2ccccc2c1N=Nc1nc(Nc2ccccc2)nc(N2CCOCC2)n1 | -5 | 44* | 13 | -2 | 12 | 17 | /
